# Test results taken from PubChem BioAssay (NCI).
# Compounds without any hit were thinned out: in the full panel of roughly 83,000, 20% have a hit.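 Activity criterion: percent growth below 10, measured after cells in 96-well plates were exposed to a single compound concentration for 48 hours.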 A number with no mark means an inactive call. Activity calls are given as the source filed them.
# Key:
# Assay in all cases: NCI-60 one-dose screen, 48 h (100 = growth as untreated, 0 = no growth, -100 = all killed)
# [1] = system: NCI-H23 lung; settings: 10 µM unless noted
# [2] = system: DU-145 prostate; settings: 10 µM unless noted
# [3] = system: MDA-MB-231 breast; settings: 10 µM unless noted
# [4] = system: SF-268 CNS; settings: 10 µM unless noted
# [5] = system: SF-539 CNS; settings: 10 µM unless noted
# [6] = system: M14 melanoma; settings: 10 µM unless noted
# [7] = system: HCT-15 colon; settings: 10 µM
# [8] = system: HT29 colon; settings: 10 µM unless noted
# [9] = system: SNB-75 CNS; settings: 10 µM unless noted
# [10] = system: PC-3 prostate; settings: 10 µM unless noted
# [11] = system: UACC-62 melanoma; settings: 10 µM unless noted
# [12] = system: SK-MEL-28 melanoma; settings: 10 µM unless noted
# [13] = system: SN12C renal; settings: 10 µM unless noted
# [14] = system: ACHN renal; settings: 10 µM unless noted
# [15] = system: OVCAR-8 ovarian; settings: 10 µM unless noted
# [16] = system: OVCAR-5 ovarian; settings: 10 µM unless noted
# [17] = system: NCI/ADR-RES ovarian; settings: 10 µM unless noted
# [18] = system: MDA-MB-435 melanoma; settings: 10 µM unless noted
# [19] = system: HCT-116 colon; settings: 10 µM unless noted
# [20] = system: KM12 colon; settings: 10 µM unless noted
SMILES,growth [1],growth [2],growth [3],growth [4],growth [5],growth [6],growth [7],growth [8],growth [9],growth [10],growth [11],growth [12],growth [13],growth [14],growth [15],growth [16],growth [17],growth [18],growth [19],growth [20]
CNC(=O)Oc1cc(C(C)C)ccc1Sc1ccc(C(C)C)cc1OC(=O)NC,76.4%,72.8%,58.4%,60.2%,56.8%,89.2%,28.6%,97.6%,52.1%,53.7%,47.2%,66.3%,85.3%,81.6%,66.9%,95.7%,54.1%,4.24% (active),66.5%,57.9%
CC12CCC3C(CC=C4CC(O)CCC43C)C1C/C(=C\N1CCOCC1)C2=O (stereo unspecified),111%,110%,106%,109%,108%,112%,99.9%,105%,83.5%,96.4%,104%,106%,102%,99.6%,100%,98.1%,106%,107%,101%,108%
Cc1cc([N+](=O)[O-])c(Cl)cc1NS(=O)(=O)c1ccccc1,76.5%,104%,108%,90.3%,60.6%,62.9%,73.1%,82.1%,64.1%,81.2%,37.1%,76%,78.1%,83.1%,78.1%,83.5%,78.7%,58.4%,87.3%,80.8%
C=CCC1(CC)C(=O)NC(=S)NC1=O,100%,103%,109%,101%,98.3%,115%,99.9%,98%,104%,96.8%,101%,116%,93.4%,101%,100%,101%,104%,103%,108%,101%
O=C(CCF)c1ccc(O)cc1,94%,105%,113%,,103%,106%,102%,98.2%,96.9%,98%,106%,113%,100%,106%,99.2%,96.7%,105%,104%,103%,106%
COc1cc(C2=NN(c3ccccc3)C(c3sc(N(CCCl)CCCl)nc3Cl)C2)cc(OC)c1OC (stereo unspecified),92.5%,102%,85.6%,80.7%,110%,91.5%,97.5%,84.5%,69.2%,73.9%,48.4%,99.1%,79.9%,88.8%,90.4%,99.5%,93.8%,101%,80.3%,82.8%
O=[N+]([O-])c1ccc2cnn(CSP(=S)(c3ccccc3)c3ccccc3)c2c1,67.4%,105%,51.8%,79.9%,82.7%,58.1%,48.1%,39.6%,70.6%,58.6%,43%,74.1%,69.9%,74.8%,82.4%,96.7%,49.8%,-20.9% (active),42.4%,63.7%
CC(=O)[O][Hg][c]1ccccc1,-84.5% (active),-97.9% (active),-54.8% (active),-86.4% (active),-53.6% (active),-90% (active),-65.5% (active),-47.9% (active),-65.9% (active),-57.8% (active),-69% (active),-88.4% (active),-90.5% (active),,,,-39.1% (active),-89.2% (active),-88% (active),-95.3% (active)
